# Source: PubChem BioAssay (NCATS)
# Values without a mark were called inactive. Records with an inconclusive call do not appear. Where a call stands in place of a potency, no number is given. Activity calls are given as the source filed them. Unless noted, the call rests on the fitted dose curve; in most records, active means well fitted curve in the direction sought with a large enough effect; inconclusive means small, poorly fitted or top-dose-only effect, or another doubt; inactive means no such curve, though single readings can be large; an effect the other way counts as inactive or inconclusive.
# Assays:
# [1] = biological target: Cytochrome P450 1A2 (Homo sapiens) (UniProt P05177); test: p450-cyp1a2 (AID 410; calls by dose curve)
# Procedure, shortened: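 20nM CYP1A2, 100uM Luciferin-ME (=Km), 100mM KPO4; cpd 10 min RT; +NADPH regen, 60 min RT; stop/detect 20 min; luminescence. Normalized to furafylline 57 uM = full inhibition.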
# [2] = NFAT Signaling Pathway (AID 444; active means well fitted curve in either direction with a large enough effect, not every such curve was filed as active;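 further: carbachol stimulus at about its EC50 of 1 µM final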); details: Jurkat NFAT-bla M1, carbachol, beta-lactamase ratio, 5 h; at 7.69 µM (top of the series) unless noted
# Procedure, shortened: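 Jurkat cells carrying an NFAT-driven β-lactamase reporter and co-transfected muscarinic M1 receptor were treated with compound plus carbachol (1 uM final, an EC50 level) for 5 h at 37 °C. CCF4 loading followed for 1 h at RT; 460/530 nm ratio gave %activity.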
# [3] = Stat Signaling Pathway (AID 446; active means well fitted curve in either direction with a large enough effect, not every such curve was filed as active;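 further: ME-180 cervical cancer cells given 40 pM IL-6 alongside compound; SIE-controlled beta-lactamase reporter measured as 460/530 nm FRET emission ratio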); details: ME-180 SIE beta-lactamase reporter, IL-6 stimulated, 5 h; at 7.69 µM (top of the series) unless noted
# Procedure, shortened: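 Compound effects on IL-6-induced STAT reporter activity were measured in ME-180 cells. After overnight culture, cells were co-treated with 40 pM IL-6 for 5 hrs before beta-lactamase substrate loading at room temperature.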
# [4] = biological target: Glucocorticoid receptor (Homo sapiens) (UniProt P04150); test: GR-EFC Redistribution (AID 451; calls by dose curve; further: potency means the concentration at half of the fitted maximal effect); details: CHO-K1 GR-EFC translocation, beta-gal luminescence, 2 h
# Procedure, shortened: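 CHO-K1 cells stably expressing nuclear-localized β-gal enzyme acceptor and GR fused C-terminally to the enzyme donor fragment; ligand-driven nuclear translocation restores β-gal by complementation. Compounds titrated up to 46 uM final, 2 h at 37 °C; luminescence read.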
# [5] = biological target: Mitogen-activated protein kinase 10 (Mus musculus) (UniProt Q61831); test: JNK3 AlphaScreen Assay (AID 530; active means well fitted curve in either direction with a large enough effect, not every such curve was filed as active;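 further: kinase came from lysate of stimulated human HepG2 cells; signal reports phosphorylation of biotinylated GST-cJun 1-79 at Ser73 with 10 µM ATP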)
# Procedure, shortened: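 Biotinylated GST-cJun(1-79) served as substrate for JNK3 in HepG2 lysates stimulated with IL-1beta and TNF-alpha. ATP was 10 uM final, pH 7.6. Ser73 phosphorylation was quantified by AlphaScreen (680 nm excitation).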
# [6] = biological target: 3',5'-cyclic-AMP phosphodiesterase 4B (Homo sapiens) (UniProt Q07343); test: qHTS Assay for Inhibitors of PDE-IV (AID 607; active means well fitted activation curve with a large enough effect in the main read-out, with a control signal flat, not every such curve was filed as active)
# Procedure, shortened: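 ACTOne HEK293 cells carry a modified cAMP-gated CNG channel and express endogenous PDE4; plated 1000 cells/well, compounds up to 22.9 uM final. Membrane-potential dye fluorescence (ex 535/em 590) was read; parental cells received 10 uM forskolin + 100 uM RO 20-1724.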
# [7] = biological target: Cytochrome P450 2C9 (Homo sapiens) (UniProt P11712); test: qHTS Assay for Inhibitors and Substrates of Cytochrome P450 2C9 (AID 883); further: nearly all actives have a fitted effect of over 60% in size
# Procedure, shortened: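 CYP2C9 deoxyluciferin hydroxylation, 37C, 60 min with NADPH regeneration; 10nM enzyme, 100uM Luciferin-H (KM). Glo detection reagent stopped reaction; luminescence normalized to sulphaphenazole (57uM) full inhibition.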
# [8] = biological target: Cytochrome P450 2D6 (Homo sapiens) (UniProt P10635); test: qHTS Assay for Inhibitors and Substrates of Cytochrome P450 2D6 (AID 891);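 further: luciferin methyl ether substrate demethylated by CYP2D6 with NADPH regeneration; nearly all actives have a fitted effect of over 60% in size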
# Procedure, shortened: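 Luminescent read-out of luciferin formed by 5 nM human CYP2D6 demethylating 30 uM Luciferin-ME EGE (Km level) over 60 min at room temperature after NADPH regeneration addition. Data normalized to full inhibition by 1.43 uM quinidine.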
# [9] = biological target: Cytochrome P450 2C19 (Homo sapiens) (UniProt P33261); test: qHTS Assay for Inhibitors and Substrates of Cytochrome P450 2C19 (AID 899); further: nearly all actives have a fitted effect of over 60% in size
# Procedure, shortened: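 In 50mM KPO4, the reaction held 5nM enzyme and KM-level (10uM) Luciferin-H EGE; it ran 60 min at 37C after NADPH regeneration and a 10 min compound preincubation. Luminescence values were scaled to 57uM ketoconazole as complete inhibition.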
# [10] = AP1 Signaling Pathway (AID 357; active means well fitted curve in either direction with a large enough effect, not every such curve was filed as active;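 further: ME-180 reporter cells stimulated with EGF at its EC50 level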); details: ME-180 (cervical carcinoma) AP-1-bla reporter, EGF-induced, beta-lactamase ratio, 5 h; at 7.69 µM (top of the series) unless noted
# Procedure, shortened: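 AP-1-bla ME-180 cells, Opti-MEM + 0.5% dialyzed FBS, plated overnight 37 °C. Cpd titration + EC50 EGF, 5 h 37 °C. CCF4 2.5 h RT; ex 405, em 460/530 ratio → %activity, AC50.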
# [11] = biological target: Glucocorticoid receptor (Homo sapiens) (UniProt P04150); test: GR-GFP Redistribution (AID 450;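 active means compounds whose dose series gives a full or clear partial fitted curve of increased nuclear translocation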; further: potency means the concentration at half of the fitted maximal effect); details: U2OS GR-GFP nuclear translocation, laser cytometry, 2 h
# [12] = biological target: Guanine nucleotide-binding protein G(i) subunit alpha-1 (Homo sapiens) (UniProt P63096); test: qHTS Assay for Inhibitors of RGS12 GoLoco Motif Activity (Green Fluorophore) (AID 879);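 further: negative values mean loss of peptide binding seen as reduced polarization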
# Procedure, shortened: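 A drop in FITC polarization marked displacement of the FITC-tagged RGS12 GoLoco peptide (10 nM) from Gαi1 (50 nM). Compounds were incubated 10 min at room temperature in Tris pH 7.5 buffer containing 150 mM NaCl, 0.1 mM GDP and 0.05% NP40; unlabeled peptide titration served as control.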
# [13] = biological target: Cytochrome P450 3A4 (Homo sapiens) (UniProt P08684); test: qHTS Assay for Inhibitors and Substrates of Cytochrome P450 3A4 (AID 884); further: potency means the concentration at half of the fitted maximal effect; nearly all actives have a fitted effect of over 50% in size
# Procedure, shortened: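 Luminescent readout of luciferin produced by CYP3A4 (20 nM) dealkylation of Luciferin-PPXE, 25 uM (its KM). NADPH-driven reaction ran 60 min at RT after 10 min compound preincubation; data scaled to 57 uM ketoconazole as 100% inhibition.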
# [14] = qHTS Assay for Identification of Small Molecule Agonists for Thrombopoietin (TPO) Signaling Pathway (AID 917)
# Procedure, shortened: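 Quantitative HTS for pathway activators: compounds were pin-transferred onto IL-3-starved Ba/F3 cells expressing human TPO receptor, TPO was added at its EC50 (26 pM final), and after 24 hrs at 37 C reporter luciferase was measured.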
# [15] = biological target: Pyruvate kinase PKM (Homo sapiens) (UniProt P14618); test: qHTS Assay for Activators of Human Muscle Pyruvate Kinase (AID 954; active means well fitted curve in the direction sought with a large enough effect, not every such curve was filed as active)
# Procedure, shortened: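 A coupled luminescent readout tracked ATP made from ADP by purified PKM2. Final conditions included 0.1 nM enzyme, PEP and ADP at 0.5 and 0.1 mM, pH 7.2 imidazole buffer with BSA, and a one-hour room-temperature reaction.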
# [16] = biological target: Alpha-galactosidase A (Homo sapiens) (UniProt P06280); test: Counterscreen for Glucocerebrosidase Inhibitors: qHTS Assay for Human alpha-Galactosidase at pH 4.5 (AID 992)
# Procedure, shortened: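 Citrate buffer pH 4.5, Tween-20 0.005%. Enzyme 2 nM, substrate 80 uM, 20 min RT. Stop pH 10. Fluorescence Ex 365/Em 440. AC50 by Hill fit.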
# [17] = biological target: alpha-glucosidase (Oryza sativa, rice) (UniProt Q653V4); test: Counterscreen for Glucocerebrosidase Inhibitors: qHTS Assay for Rice alpha-Glucosidase at pH 5.0 (AID 997)
# Procedure, shortened: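 Endpoint fluorogenic assay at pH 5.0: compounds (0.7 nM to 77 uM) titrated against 4 nM rice enzyme and 400 uM 4-MU-alpha-glucoside for 20 min at room temperature; NaOH/glycine stop, read ex 365/em 440 nm, Hill-fitted AC50.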
# [18] = biological target: Cytochrome P450 3A4 (Homo sapiens) (UniProt P08684); test: qHTS Assay for Activators of Cytochrome P450 3A4 (AID 885); further: nearly all actives have a fitted effect of over 65% in size
# Procedure, shortened: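 CYP3A4 activity: Luciferin-PPXE O-dealkylation, 25uM substrate, 200mM KPO4, RT throughout. Read-out is luciferase luminescence; higher values reflect activation.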
# [19] = biological target: Muscarinic acetylcholine receptor M1 (Rattus norvegicus) (UniProt P08482); test: qHTS Assay for Antagonists of Acetylcholine Muscarinic M1 Receptor: Measurement of IP-One Response (AID 944); further: nearly all actives have a fitted effect of over 75% in size
# Procedure, shortened: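 Read-out: HTRF competition between d2-IP1 and Eu-cryptate anti-IP1 antibody, emission 620 and 665 nm. Stimulus was carbachol, EC80 (200 nM), for 30 min in M1-CHO cells (rat receptor), after 10 min compound pre-treatment.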
# [20] = Confirmation and Secondary Assay for Modulators of Hemoglobin Beta Chain Splicing at IVS2 654 locus (AID 910);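 further: per-well total GFP intensity by laser scanning cytometry after 2-day treatment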
# Procedure, shortened: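 HeLa cells stably carrying EGFP interrupted by mutant beta-globin IVS2-654 intron (CMV-driven) were treated with compound for 2 days at 37C; corrected splicing was scored as total peak GFP intensity per well (488 nm excitation, 500-520 nm emission).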
# [21] = biological target: Pyruvate kinase (Leishmania mexicana) (UniProt Q27686); test: qHTS Validation Assay for Inhibitors of Leishmania Mexicana Pyruvate Kinase (AID 945)
# Procedure, shortened: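 Eight-point qHTS titrations in triplicate, data normalized to DMSO neutral control. Reaction: 0.2 nM LmPYK E451W mutant, 0.5 mM PEP, 0.1 mM ADP, 7 mM MgCl2, pH 7.2, one hour at room temperature; luminescent ATP detection.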
# Cytochrome P450 3A4 (Homo sapiens), sequence (P08684 whole entry, looked up): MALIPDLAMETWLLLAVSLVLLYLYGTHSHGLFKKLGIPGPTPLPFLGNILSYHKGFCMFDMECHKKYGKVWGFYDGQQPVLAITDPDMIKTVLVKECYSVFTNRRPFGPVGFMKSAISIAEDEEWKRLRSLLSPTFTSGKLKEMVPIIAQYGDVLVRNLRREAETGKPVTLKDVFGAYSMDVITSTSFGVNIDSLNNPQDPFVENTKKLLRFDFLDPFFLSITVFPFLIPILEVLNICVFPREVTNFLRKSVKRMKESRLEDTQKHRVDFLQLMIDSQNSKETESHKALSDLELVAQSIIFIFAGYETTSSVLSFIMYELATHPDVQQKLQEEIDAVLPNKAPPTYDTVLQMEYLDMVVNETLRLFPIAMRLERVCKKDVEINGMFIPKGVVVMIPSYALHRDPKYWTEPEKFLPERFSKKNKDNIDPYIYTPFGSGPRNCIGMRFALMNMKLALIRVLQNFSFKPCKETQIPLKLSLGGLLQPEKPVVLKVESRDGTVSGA
# Alpha-galactosidase A (Homo sapiens), sequence (P06280 whole entry, looked up): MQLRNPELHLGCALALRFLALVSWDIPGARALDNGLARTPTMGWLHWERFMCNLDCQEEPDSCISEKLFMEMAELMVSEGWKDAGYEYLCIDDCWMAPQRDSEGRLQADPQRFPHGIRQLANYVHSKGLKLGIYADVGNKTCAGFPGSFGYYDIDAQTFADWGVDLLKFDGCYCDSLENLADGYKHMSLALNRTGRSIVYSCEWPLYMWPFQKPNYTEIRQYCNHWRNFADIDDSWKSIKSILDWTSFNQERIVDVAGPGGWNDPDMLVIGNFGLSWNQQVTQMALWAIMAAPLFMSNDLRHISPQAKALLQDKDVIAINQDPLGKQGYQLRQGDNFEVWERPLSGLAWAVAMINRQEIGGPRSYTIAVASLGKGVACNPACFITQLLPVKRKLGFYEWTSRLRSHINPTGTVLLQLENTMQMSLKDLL
# 3',5'-cyclic-AMP phosphodiesterase 4B (Homo sapiens), sequence (Q07343 whole entry, looked up): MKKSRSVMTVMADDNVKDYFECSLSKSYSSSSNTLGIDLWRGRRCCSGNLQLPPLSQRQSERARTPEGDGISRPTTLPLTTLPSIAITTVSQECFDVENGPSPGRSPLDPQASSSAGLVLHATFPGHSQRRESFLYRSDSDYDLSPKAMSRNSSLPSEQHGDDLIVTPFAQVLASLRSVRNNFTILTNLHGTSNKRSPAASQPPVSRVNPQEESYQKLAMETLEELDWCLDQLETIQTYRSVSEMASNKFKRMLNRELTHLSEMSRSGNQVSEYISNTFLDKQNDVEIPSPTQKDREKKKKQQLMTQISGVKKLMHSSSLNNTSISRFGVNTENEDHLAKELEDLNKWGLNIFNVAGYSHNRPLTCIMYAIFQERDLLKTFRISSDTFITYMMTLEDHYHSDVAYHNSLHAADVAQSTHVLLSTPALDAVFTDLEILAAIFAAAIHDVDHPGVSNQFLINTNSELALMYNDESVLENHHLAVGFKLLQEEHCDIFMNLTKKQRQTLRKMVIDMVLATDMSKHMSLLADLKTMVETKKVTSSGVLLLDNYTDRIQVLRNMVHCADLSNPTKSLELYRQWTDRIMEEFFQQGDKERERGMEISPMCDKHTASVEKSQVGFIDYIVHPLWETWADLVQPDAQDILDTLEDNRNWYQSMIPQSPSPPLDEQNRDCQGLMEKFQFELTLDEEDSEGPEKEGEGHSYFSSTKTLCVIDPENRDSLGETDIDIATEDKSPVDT
# Glucocorticoid receptor (Homo sapiens), sequence (P04150 whole entry, looked up, the tested form may be a part): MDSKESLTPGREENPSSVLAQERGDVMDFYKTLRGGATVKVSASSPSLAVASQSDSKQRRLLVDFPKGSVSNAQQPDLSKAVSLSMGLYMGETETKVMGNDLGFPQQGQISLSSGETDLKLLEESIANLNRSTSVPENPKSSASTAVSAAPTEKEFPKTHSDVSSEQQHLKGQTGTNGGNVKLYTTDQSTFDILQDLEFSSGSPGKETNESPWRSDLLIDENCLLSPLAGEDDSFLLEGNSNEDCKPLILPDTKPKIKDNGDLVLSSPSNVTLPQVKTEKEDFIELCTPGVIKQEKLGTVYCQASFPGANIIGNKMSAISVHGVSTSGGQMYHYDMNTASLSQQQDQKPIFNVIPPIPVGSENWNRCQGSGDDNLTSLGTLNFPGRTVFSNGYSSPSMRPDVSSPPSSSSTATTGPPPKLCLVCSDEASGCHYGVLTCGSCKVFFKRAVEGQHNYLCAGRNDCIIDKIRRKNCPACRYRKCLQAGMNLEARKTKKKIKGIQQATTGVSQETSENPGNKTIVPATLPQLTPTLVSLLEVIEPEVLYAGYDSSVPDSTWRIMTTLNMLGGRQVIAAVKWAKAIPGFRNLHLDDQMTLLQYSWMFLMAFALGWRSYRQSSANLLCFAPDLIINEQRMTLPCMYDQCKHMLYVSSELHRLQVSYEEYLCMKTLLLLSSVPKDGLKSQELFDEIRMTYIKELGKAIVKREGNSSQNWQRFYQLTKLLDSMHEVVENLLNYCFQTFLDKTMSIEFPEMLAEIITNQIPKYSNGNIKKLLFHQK
# Cytochrome P450 1A2 (Homo sapiens), sequence (P05177 whole entry, looked up): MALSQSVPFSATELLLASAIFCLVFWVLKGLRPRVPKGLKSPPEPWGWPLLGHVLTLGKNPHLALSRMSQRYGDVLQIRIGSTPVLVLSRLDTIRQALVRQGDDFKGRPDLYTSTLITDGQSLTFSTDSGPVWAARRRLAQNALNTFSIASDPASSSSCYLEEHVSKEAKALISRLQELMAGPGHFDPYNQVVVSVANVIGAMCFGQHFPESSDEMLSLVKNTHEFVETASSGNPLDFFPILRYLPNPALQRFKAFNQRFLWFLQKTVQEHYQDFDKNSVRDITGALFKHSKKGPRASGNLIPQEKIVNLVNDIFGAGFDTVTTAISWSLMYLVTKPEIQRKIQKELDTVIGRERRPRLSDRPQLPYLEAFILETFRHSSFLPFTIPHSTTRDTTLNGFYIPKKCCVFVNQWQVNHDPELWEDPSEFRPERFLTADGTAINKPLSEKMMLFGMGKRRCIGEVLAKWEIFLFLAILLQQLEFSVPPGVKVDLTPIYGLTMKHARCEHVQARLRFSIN
# Pyruvate kinase PKM (Homo sapiens), sequence (P14618 whole entry, looked up): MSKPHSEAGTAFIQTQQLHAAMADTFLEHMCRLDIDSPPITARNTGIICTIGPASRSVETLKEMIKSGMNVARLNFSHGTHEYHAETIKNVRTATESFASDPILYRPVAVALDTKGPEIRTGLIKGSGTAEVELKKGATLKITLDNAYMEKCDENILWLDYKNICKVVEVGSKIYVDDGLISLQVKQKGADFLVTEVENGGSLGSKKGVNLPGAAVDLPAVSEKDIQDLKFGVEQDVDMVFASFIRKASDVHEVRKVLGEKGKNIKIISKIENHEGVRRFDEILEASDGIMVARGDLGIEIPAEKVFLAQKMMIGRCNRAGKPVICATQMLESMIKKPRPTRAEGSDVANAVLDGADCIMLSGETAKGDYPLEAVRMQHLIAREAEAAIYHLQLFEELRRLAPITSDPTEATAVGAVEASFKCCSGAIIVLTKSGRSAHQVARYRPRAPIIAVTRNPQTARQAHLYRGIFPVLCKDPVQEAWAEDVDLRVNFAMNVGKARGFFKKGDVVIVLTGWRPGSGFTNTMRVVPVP
# Muscarinic acetylcholine receptor M1 (Rattus norvegicus), sequence (P08482 whole entry, looked up): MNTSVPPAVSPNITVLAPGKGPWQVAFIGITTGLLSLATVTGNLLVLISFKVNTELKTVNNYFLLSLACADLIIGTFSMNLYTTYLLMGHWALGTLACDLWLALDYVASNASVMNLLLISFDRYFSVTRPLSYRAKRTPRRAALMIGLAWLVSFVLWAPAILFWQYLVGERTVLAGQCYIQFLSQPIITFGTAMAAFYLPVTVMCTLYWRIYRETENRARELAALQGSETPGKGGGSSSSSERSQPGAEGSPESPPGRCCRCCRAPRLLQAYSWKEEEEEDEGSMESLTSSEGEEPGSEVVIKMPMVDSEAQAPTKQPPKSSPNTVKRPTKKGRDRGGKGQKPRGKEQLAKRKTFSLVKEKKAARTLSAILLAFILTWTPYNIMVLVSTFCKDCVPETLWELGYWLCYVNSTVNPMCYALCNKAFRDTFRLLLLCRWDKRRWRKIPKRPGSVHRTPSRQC
# Cytochrome P450 2C19 (Homo sapiens), sequence (P33261 whole entry, looked up): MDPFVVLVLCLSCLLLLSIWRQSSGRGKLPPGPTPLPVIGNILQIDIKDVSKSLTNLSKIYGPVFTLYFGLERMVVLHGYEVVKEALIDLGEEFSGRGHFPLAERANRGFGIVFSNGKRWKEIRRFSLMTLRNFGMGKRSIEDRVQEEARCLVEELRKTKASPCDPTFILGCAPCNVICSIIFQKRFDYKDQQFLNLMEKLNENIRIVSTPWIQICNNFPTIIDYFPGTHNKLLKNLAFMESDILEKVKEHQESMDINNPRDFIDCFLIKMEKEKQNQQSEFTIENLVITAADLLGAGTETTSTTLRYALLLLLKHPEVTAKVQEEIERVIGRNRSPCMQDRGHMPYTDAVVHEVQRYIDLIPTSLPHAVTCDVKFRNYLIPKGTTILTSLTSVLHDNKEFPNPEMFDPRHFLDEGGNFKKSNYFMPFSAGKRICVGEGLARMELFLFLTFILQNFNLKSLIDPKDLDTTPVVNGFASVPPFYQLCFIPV
# Cytochrome P450 2D6 (Homo sapiens), sequence (P10635 whole entry, looked up): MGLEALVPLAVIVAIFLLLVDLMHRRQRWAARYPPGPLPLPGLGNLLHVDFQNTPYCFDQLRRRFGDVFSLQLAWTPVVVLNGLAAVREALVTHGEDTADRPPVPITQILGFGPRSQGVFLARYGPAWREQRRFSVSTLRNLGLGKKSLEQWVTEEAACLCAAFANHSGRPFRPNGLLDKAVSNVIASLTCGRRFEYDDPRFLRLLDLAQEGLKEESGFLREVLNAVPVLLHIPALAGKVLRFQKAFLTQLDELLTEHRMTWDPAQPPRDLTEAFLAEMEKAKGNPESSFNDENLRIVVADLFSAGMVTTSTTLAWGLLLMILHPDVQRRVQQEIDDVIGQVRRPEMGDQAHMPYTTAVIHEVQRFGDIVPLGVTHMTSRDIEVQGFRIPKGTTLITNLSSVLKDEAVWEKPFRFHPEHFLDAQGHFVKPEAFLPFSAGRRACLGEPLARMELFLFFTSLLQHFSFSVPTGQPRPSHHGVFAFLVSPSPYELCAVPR
smiles,measurement,setting,value
O=C(O)CCC/C=C\C[C@H]1[C@@H](/C=C\[C@@H](O)C2Cc3ccccc3C2)[C@H](F)C[C@H]1O,Potency,[1],inactive
same,"activity change, negative = inhibition",[2],14.3% [at 38 µM]
same,"activity, negative = inhibition",[3],9.41% [at 38 µM]
same,Potency,[4],> 46 µM
same,Potency,[5],inactive
same,Potency,[6],inactive
same,Potency,[7],inactive
same,Potency,[8],inactive
same,Potency,[9],inactive
NC(CSS(=O)(=O)O)=N[C@@H]1C[C@H]2CC[C@@H]1C2,"activity change, negative = inhibition",[10],16.8%
same,"activity, negative = inhibition",[3],-5.27%
same,Potency,[11],> 46 µM
same,Potency,[4],> 9.22 µM
same,Potency,[5],inactive
same,Potency,[6],inactive
CC(C)[C@@H]1NC(=O)[C@H](CCCCN)NC(=O)[C@H](Cc2c[nH]c3ccccc23)NC(=O)[C@H](Cc2ccc(O)cc2)NC(=O)[C@H](C)N(C)C(=O)[C@H](Cc2ccccc2)NC1=O,Potency,[1],inactive
same,"activity change, negative = inhibition",[2],-3.97% [at 38 µM]
same,"activity, negative = inhibition",[3],-2.13% [at 38 µM]
same,Potency,[11],> 46 µM
same,Potency,[4],> 46 µM
same,Potency,[5],inactive
same,Potency,[6],inactive
same,outcome,[12],inactive
same,Potency,[13],3.98 µM (active)
same,outcome,[14],inactive
same,outcome,[15],inactive
same,outcome,[16],inactive
same,Potency,[17],inactive
CC1=C(C(=O)O)N2C(=O)[C@@H](NC(=O)[C@@H](N)C3=CCC=CC3)[C@@H]2SC1,Potency,[1],inactive
same,"activity change, negative = inhibition",[2],1.78% [at 38 µM]
same,"activity, negative = inhibition",[3],-5.32% [at 38 µM]
same,Potency,[11],> 46 µM
same,Potency,[4],> 46 µM
same,Potency,[5],inactive
same,Potency,[6],inactive
same,Potency,[18],inactive
same,Potency,[8],inactive
same,Potency,[9],inactive
same,outcome,[14],inactive
same,Potency,[19],inactive
same,outcome,[15],inactive
same,outcome,[16],inactive
same,Potency,[17],inactive
CC[C@H]1CC[C@H]2[C@@H]3CC=C4C[C@H](OC(C)=O)[C@@H](N)C[C@@]4(C)[C@H]3CC[C@@]12C,"activity change, negative = inhibition",[10],8.35%
same,Potency,[1],inactive
same,"activity, negative = inhibition",[3],-1.58%
same,Potency,[11],> 46 µM
same,Potency,[4],> 9.22 µM
same,Potency,[5],inactive
same,Potency,[6],inactive
same,Potency,[18],inactive
Nc1nc(Cl)nc2c1ncn2[C@@H]1O[C@@H](CO)[C@@H](O)[C@H]1O,Potency,[1],inactive
same,"activity change, negative = inhibition",[2],2.55% [at 38 µM]
same,"activity, negative = inhibition",[3],7.39% [at 38 µM]
same,Potency,[11],> 46 µM
same,Potency,[4],> 46 µM
same,Potency,[5],inactive
same,outcome,[12],inactive
same,outcome,[20],inactive
same,Potency,[19],inactive
same,outcome,[21],inactive
same,outcome,[15],inactive
same,outcome,[16],inactive
same,Potency,[17],inactive
C[C@]1(c2ccccc2)O[C@@H]2C[C@@H]3[C@@H]4CCC5=CC(=O)C=C[C@@]5(C)[C@]4(F)[C@H](O)C[C@]3(C)[C@@]2(C(=O)CO)O1,"activity change, negative = inhibition",[10],7.91%
same,"activity change, negative = inhibition",[1],-16.4% [at 2.29 µM]
same,"activity, negative = inhibition",[3],-4.73%
same,Potency,[11],< 2.95e-05 µM (active)
same,Potency,[4],0.00231 µM (active)
same,Potency,[5],inactive
same,Potency,[6],inactive
same,Potency,[13],3.16 µM (active)
same,Potency,[18],inactive
